# The supplement of paper PMC8975748
# Counter-ions that a name gives are not always drawn. ± gives the standard deviation of the averaged measurements.
# Tested on: Saccharomyces cerevisiae BY4741 SeMeCo community
# Assay: mean cell size (pixel area) (pixels); higher = larger cells
# Conditions: 10 µM; 24 h; SM minimal medium
# Summary of the method: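 Mean cell pixel area per well was measured in a four-plasmid fluorescent community of Saccharomyces cerevisiae BY4741, where every plasmid complements one auxotrophy and carries a fluorescent marker. Cells from an overnight preculture at OD600 = 1.0 were diluted to OD600 = 0.3 and dispensed at 70 µl into 384-well plates acoustically predosed with drug to a final 10 µM in SM medium. Incubation lasted 24 h, followed by paraformaldehyde fixation, automated confocal imaging and analysis in Harmony. Reported figures are averaged over 3 replicates. Same SeMeCo high-content imaging drug screen: Selleck FDA-approved drugs at 10 µM, 24 h in SM medium, 384-well plates, 3 replicates.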
row,Structure (SMILES),mean cell size
1,CC(C)Cc1ccc(C(C)C(=O)O)cc1 (configuration not stated) [Ibuprofen],13.04 ± 0.12
2,Fc1ccc(C(c2ccc(F)cc2)N2CCN(C/C=C/c3ccccc3)CC2)cc1 [Flunarizine 2HCl],12.38 ± 0.06
3,COCCCN1CCC(NC(=O)c2cc(Cl)c(N)c3c2OCC3)CC1 [Prucalopride Succinate],12.5 ± 0.32
4,CCCCOc1ccc(CC(=O)NO)cc1 [Bufexamac],12.53 ± 0.12
5,NCC[C@H](O)C(=O)N[C@@H]1C[C@H](N)[C@@H](O[C@H]2O[C@H](CN)[C@@H](O)[C@H](O)[C@H]2O)[C@H](O)[C@H]1O[C@H]1O[C@H](CO)[C@@H](O)[C@H](N)[C@H]1O [Amikacin disulfate],11.9 ± 0.14
6,O=C(Nc1cc(Cl)cc(Cl)c1O)c1c(O)c(Cl)cc(Cl)c1Cl [Oxyclozanide],12.2 ± 0.31
7,CCC(=O)NS(=O)(=O)c1ccc(-c2c(-c3ccccc3)noc2C)cc1 [Parecoxib Sodium],12.39 ± 0.068
8,CN(CCN1CCC(OC(=O)Nc2ccccc2-c2ccccc2)CC1)C(=O)c1ccc(CN2CCC(C(N)=O)CC2)cc1 [Revefenacin],12.17 ± 0.043
9,Cc1nnc(NS(=O)(=O)c2ccc(N)cc2)s1 [Sulfamethizole],12.3 ± 0.23
10,CC1=CC[C@@](O)(C(C)C)CC1 [Terpinen-4-ol],12.39 ± 0.073
11,CS(=O)(=O)c1ccc([C@@H](O)[C@@H](CF)NC(=O)C(Cl)Cl)cc1 [Florfenicol],12.4 ± 0.26
12,Cn1c([N+](=O)[O-])cnc1COC(N)=O [Ronidazole],12.5 ± 0.033
13,CC(=O)OCC(COC(C)=O)OC(C)=O [Triacetin],12.4 ± 0.15
14,COc1ccc(Cl)cc1C(=O)NCCc1ccc(S(=O)(=O)NC(=O)NC2CCCCC2)cc1 [Glyburide (Glibenclamide)],12.36 ± 0.11
15,O=C(Nc1c(Cl)cncc1Cl)c1ccc(OC(F)F)c(OCC2CC2)c1 [Roflumilast],12.4 ± 0.14
16,CCN(CC)CCOc1ccc2c(c1)C(=O)c1cc(OCCN(CC)CC)ccc1-2 [Tilorone dihydrochloride],12.3 ± 0.13

row,Structure (SMILES),mean cell size
1,CN(C)[C@@H](CCOc1cccc2ccccc12)c1ccccc1 [Dapoxetine HCl],12.3 ± 0.037
2,CN(C)CCC=C1c2ccccc2C(C)(C)c2ccccc21 [Melitracen hydrochloride],12 ± 0.24
3,COc1cc(Cc2cnc(N)nc2N)cc(OC)c1OC [Trimethoprim],12.4 ± 0.14
4,OCCN1CCN(CCCN2c3ccccc3Sc3ccc(C(F)(F)F)cc32)CC1 [Fluphenazine dihydrochloride],12.4 ± 0.097
5,CC(C)c1c(C(=O)Nc2ccccc2)c(-c2ccccc2)c(-c2ccc(F)cc2)n1CC[C@@H](O)C[C@@H](O)CC(=O)O [Atorvastatin],11.1 ± 0.15
6,COCCOC(=O)C1=C(C)NC(C)=C(C(=O)OC(C)C)C1c1cccc([N+](=O)[O-])c1 (configuration not stated) [Nimodipine],12.31 ± 0.09
7,CCOC(=O)C1=C(C)NC(C)=C(C(=O)OC)C1c1cccc([N+](=O)[O-])c1 (configuration not stated) [Nitrendipine],12.5 ± 0.13
8,CC(C)n1c(/C=C/C(O)CC(O)CC(=O)O)c(-c2ccc(F)cc2)c2ccccc21 (configuration not stated) [Fluvastatin Sodium],12.1 ± 0.16
9,CCCN[C@H]1CCc2nc(N)sc2C1 [Pramipexole dihydrochloride],12.3 ± 0.17
10,Cc1cc(C)nc(NS(=O)(=O)c2ccc(N)cc2)n1 [Sulfamethazine],12.5 ± 0.25
11,CC[C@H](C)C(=O)O[C@H]1C[C@@H](C)C=C2C=C[C@H](C)[C@H](CC[C@@H]3C[C@@H](O)CC(=O)O3)[C@H]21 [Lovastatin],11.9 ± 0.13
12,CN1[C@@H]2CC[C@H]1C[C@@H](OC(c1ccccc1)c1ccccc1)C2 [Benztropine mesylate],12.38 ± 0.057
13,CO/N=C(\C(=O)N[C@@H]1C(=O)N2C(C(=O)O)=C(CSc3nnnn3C)CS[C@H]12)c1csc(N)n1 [Cefmenoxime hydrochloride],12.5 ± 0.38
14,NCC[C@H](O)C(=O)N[C@@H]1C[C@H](N)[C@@H](O[C@H]2O[C@H](CN)[C@@H](O)[C@H](O)[C@H]2O)[C@H](O)[C@H]1O[C@H]1O[C@H](CO)[C@@H](O)[C@H](N)[C@H]1O [Amikacin hydrate],12.16 ± 0.089
15,CO/N=C(\C(=O)N[C@@H]1C(=O)N2C(C(=O)O)=C(CSc3nc(C)c(CC(=O)O)s3)CS[C@H]12)c1csc(N)n1 [Cefodizime Sodium],12.4 ± 0.13
16,COc1ccc2c3c1O[C@H]1C[C@@H](O)C=C[C@@]31CCN(C)C2 [Galanthamine],12.47 ± 0.052
